Results from the OligoGym collection.

Biological target: COL20A1
Experiment: pooled miR-30 sensor sort-seq; sequence = guide strand
Conditions: shRNA
Note: reference of the scale not given here.

Sequence	sensor-assay potency score (higher = more potent)
TAGACAAGCACGCCAGACGGGG	-1.06
TTGAACTTGCTCTCTTCCCAGG	-1.19
TAGAGCCTGACCTTGGAGCGGC	-0.375

Biological target: COL23A1
Experiment: as above
Conditions: shRNA

Sequence	sensor-assay potency score (higher = more potent)
TAGTCGATCACCACTGTGTCTC	-0.624
TTTGCCTGCACAGCCCACCTAG	-1.12
TTCTCTCCACGCTCGCTCCGAT	-1.13
TTGCTGGGAACACTTGCTGGAG	-1.43
TTCGCTAGTCCGTCCAACTTCT	-0.113
TCTACCTTCATCTCCTTCCTGG	0.0937
TAGTCCGTCCAACTTCTCCCGC	-1.02
TTGCTTTGCCTGCACAGCCCAC	-1.59
TTGAGGGCATCCAAGATCCTGC	-1.13
TAGAGCTAGACCCTCGTGGGGG	-0.316
TTGTCCTTGGTCTCCCCGGGGG	-1.12
TCATAGTCGATCACCACTGTGT	0.319

Biological target: COL4A2
Experiment: as above
Conditions: shRNA

Sequence	sensor-assay potency score (higher = more potent)
TTTGATAGCTTCGTCGCCTTCT	0.156
TGTCACAATCTATTTGTCCTGG	0.235
TTGCATTCGATGAATGGTGTGG	0.0414
TTTGTAGTCGTTACACAGGAGG	-1.03
ATCTGTGTCACAATCTATTTGT	-0.377
TAGTAGTGGCAGGTGCCGCGGC	-0.784
TGATTGTTCTGGAATCTCCTTT	0.225
TATCCGATCCACAAACTCCGCC	-0.539
TTTCTCTCCTTTAATGTCTTTC	-0.595
TTGGTTGTGATTGTTCTGGAAT	-0.89
TACAGGAAGGGCATGGTGCTGA	-0.213
TAGGGCTTGATCTCGTCCTCGG	-0.228
TAGGACTTGTCGTTCCGGCTGG	0.103
TAAATTTATAGTGTCCCCGATG	-0.984
TTCTCCTGGAGTACCCTTCGTT	-0.712
TACATCTGCATTCCCCAGCGTC	-0.779
TTAAATCTCAGGGACAACGTGG	-0.373
TTTACGTCCCTGCAGTCCCGGG	-1.37
TAGTAGCAGACATCACCAGGGT	0.056
TTGGTCTCCTTTCTGTCCTGGG	-0.772
TCACACACAGAACAGCGGCTGA	-0.772
TCACATCTGTGTCACAATCTAT	-0.621
TTTAATGTCTTTCATTCCTGGC	-0.64
TCTATCTCCTTTTAGCCCGGGG	-0.278
